Reference: publication PMC7819943, “Rice protein-binding microarrays: a tool to detect cis-acting elements near promoter regions in rice”
Whole data set: some 39,000 sequences, median “fluorescence intensity (a.u.)” near 4,300, cut for the highest 2% near 39,000. For the sample, the highest values were picked, then their nearest neighbours and some sequences at random.

What follows are sequences tested against T1, OsSMF1 (Oryza sativa, UniProt Q6ZLB0 1-436) (assay: protein-binding microarray (RPBM); PBS, 2% BSA, 51.3 ng/ul salmon testes DNA, 50 uM zinc acetate, 200 nM TF, 25 C, 1 h; high values mean tight binding). Conditions: protein: recombinant; tags: N-terminal polyhistidine and DsRed monomer fusion (pET32a); chain copies: 2; label: CyDye5-dUTP incorporated in the synthesized complementary strand; 3' TTTTT single-stranded linker to array surface; dsDNA, one strand shown.
T1 sequence: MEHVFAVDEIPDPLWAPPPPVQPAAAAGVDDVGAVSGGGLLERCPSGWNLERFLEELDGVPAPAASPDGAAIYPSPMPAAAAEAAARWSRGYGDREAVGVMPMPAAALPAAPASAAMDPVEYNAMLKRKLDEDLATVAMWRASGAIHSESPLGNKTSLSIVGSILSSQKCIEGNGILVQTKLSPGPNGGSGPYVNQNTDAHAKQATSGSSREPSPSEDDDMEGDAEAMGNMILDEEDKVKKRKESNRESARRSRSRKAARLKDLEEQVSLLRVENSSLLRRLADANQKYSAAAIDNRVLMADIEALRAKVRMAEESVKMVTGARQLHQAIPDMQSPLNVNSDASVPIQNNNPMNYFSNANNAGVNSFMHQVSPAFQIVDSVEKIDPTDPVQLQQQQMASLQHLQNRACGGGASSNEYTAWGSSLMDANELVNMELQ
Summary of the method: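 Transcription factors were made in E. coli BL21-CodonPlus as N-terminal fusions to a polyhistidine tag and DsRed, then purified on Ni–NTA. After primer extension with Cy5-dUTP and blocking with 2% BSA, a custom Agilent array was exposed for 1 h at 25 °C to 200 nM protein in PBS, 2% BSA, salmon testes DNA and 50 µM zinc acetate. Washed arrays were scanned on an Axon 4000B, and the binding signal is per-feature fluorescence intensity in arbitrary units.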
With “TTTGAATCAAAGGAATGGATCTTATGGAATCCTATAAAATCGGAGTCACCTAGTGCAG” the binding signal was 40400 fluorescence intensity (a.u.).
In the case of “AGAGCAAGACAAGATGGTTAGTTCTCACACTTCAGATTGTCGGAGTCACCTAGTGCAG”, the binding signal is reported as 41400 fluorescence intensity (a.u.).
With “AGGTTGGTGATTCAGAGATGTCGAGACGTGTGTTCTTTTGCGGAGTCACCTAGTGCAG” the binding signal was 4270 fluorescence intensity (a.u.).
“AAACAAAATAGCATAATCACTCACCGCGTCACACAGCGGGCGGAGTCACCTAGTGCAG” was tested, and the binding signal was 3720 fluorescence intensity (a.u.).
With “GGCAGGCTTGCACACAGGTGCAAAGATACGTGTGGCAGACCGGAGTCACCTAGTGCAG” the binding signal was 3240 fluorescence intensity (a.u.).
In the case of “TTTCGCCATTTCCGACAATGTACTTCACCACTGATCTGAACGGAGTCACCTAGTGCAG”, the binding signal is reported as 64900 fluorescence intensity (a.u.).
In the case of “ATATGTGCTGGCCGCTGAGGTATACAGTATATGGGCCAACCGGAGTCACCTAGTGCAG”, the binding signal is reported as 3580 fluorescence intensity (a.u.).
In the case of “CCGGGAAATTCTTGTGTTGTTGTGTTGGTCTTGAGCAATTCGGAGTCACCTAGTGCAG”, the binding signal is reported as 3630 fluorescence intensity (a.u.).
In the case of “AGGGGCCACACCGACCCTCCACGTCATCGTCCACGTCACCCGGAGTCACCTAGTGCAG”, the binding signal is reported as 40900 fluorescence intensity (a.u.).
For “CTTGCCGTCGAAGCGAAGGAACCGCCACCCGACGTCAGCTCGGAGTCACCTAGTGCAG”, the binding signal was 5050 fluorescence intensity (a.u.).
In the case of “GTTATATCTCACGTGTCAAAATTCCTATGATTTTCAGTAACGGAGTCACCTAGTGCAG”, the binding signal is reported as 4700 fluorescence intensity (a.u.).
With “GGCGGCGGCGGAGAAGGAGAGGCCGCCCGCCGCGTGGCGCCGGAGTCACCTAGTGCAG” the binding signal was 6420 fluorescence intensity (a.u.).
With “ACACGTGGGTCCACGTAGGCGACACGTCAATGCCACGTCACGGAGTCACCTAGTGCAG” the binding signal was 55900 fluorescence intensity (a.u.).
With “GCTTTGGGCTATAATTGGGCCATTTGTCGTCAGCTCTTGGCGGAGTCACCTAGTGCAG” the binding signal was 3230 fluorescence intensity (a.u.).
With “AAATACATCCAAGAACACAATATATTCCAATATTTTGTCACGGAGTCACCTAGTGCAG” the binding signal was 34500 fluorescence intensity (a.u.).
For “ACCCATATAATTAAGGTGCCAATGCTGCTAATACTCTCTCCGGAGTCACCTAGTGCAG”, the binding signal was 46100 fluorescence intensity (a.u.).
For “CAAGGAAGAATATGCCACCTCCACGGAGGCCGGCGGCGGCCGGAGTCACCTAGTGCAG”, the binding signal was 3710 fluorescence intensity (a.u.).
For “CCTAGCCCTCCTCCTACTCCTCTGCAATGGTAGATTGCGCCGGAGTCACCTAGTGCAG”, the binding signal was 47700 fluorescence intensity (a.u.).
“TTCGGCGCAAATTTCTAATCATGATGTAATATAATTAGCTCGGAGTCACCTAGTGCAG” was tested, and the binding signal was 3270 fluorescence intensity (a.u.).
“GACCCACGCCTTCGGGTCCACATGTCATAGCCTATCCACCCGGAGTCACCTAGTGCAG” was tested, and the binding signal was 3550 fluorescence intensity (a.u.).
With “CGTACTCATCTCCTACACATCATCTCCAATTAATCTAATTCGGAGTCACCTAGTGCAG” the binding signal was 3180 fluorescence intensity (a.u.).
For “TCTCTTTCTTTATTTCTTTAAAATATATTTATAGTTGTCTCGGAGTCACCTAGTGCAG”, the binding signal was 3490 fluorescence intensity (a.u.).
In the case of “GCGCAAGTTCTCCACAAGCCACCTCGATCGATCTCCATTGCGGAGTCACCTAGTGCAG”, the binding signal is reported as 3420 fluorescence intensity (a.u.).
With “ACCCCTGCGAATATATAATTTCCCCGCGAGGCCGCGAGCCCGGAGTCACCTAGTGCAG” the binding signal was 47700 fluorescence intensity (a.u.).
With “CTCTTTTCCCCATCTCACATACTGTGCCTTGCCTCCATAACGGAGTCACCTAGTGCAG” the binding signal was 65200 fluorescence intensity (a.u.).
“TTAATTGAAATGCCACCTAAGCACCACGTCAGCACACAGACGGAGTCACCTAGTGCAG” was tested, and the binding signal was 18700 fluorescence intensity (a.u.).
For “CCTTAGGCTACGTTGGCTTTTGCATTTTGGCGTGGATTTTCGGAGTCACCTAGTGCAG”, the binding signal was 14400 fluorescence intensity (a.u.).
“TAGGCCCACACCTAGTCAGCTCAATCGAAATACAACCCACCGGAGTCACCTAGTGCAG” was tested, and the binding signal was 3450 fluorescence intensity (a.u.).
With “AATATCATCCGTGTCACTACCTAGCTCCTGCATGCTCTGCCGGAGTCACCTAGTGCAG” the binding signal was 4560 fluorescence intensity (a.u.).
In the case of “ACAATTACTGTATTGTGCATATAAGCTGCATATCTATCACCGGAGTCACCTAGTGCAG”, the binding signal is reported as 39900 fluorescence intensity (a.u.).
For “TGTACCTGAAACTATTGTTATGTCCAGGTCAGGAGCAGTGCGGAGTCACCTAGTGCAG”, the binding signal was 3360 fluorescence intensity (a.u.).
In the case of “CATCGGACGGCCCATGTAGCCCAACTCCTCCGCTGCCACGCGGAGTCACCTAGTGCAG”, the binding signal is reported as 3410 fluorescence intensity (a.u.).
With “TTATTGGTGGATGCCTCTGAGTCGGATGTGGGTCGTACAACGGAGTCACCTAGTGCAG” the binding signal was 3660 fluorescence intensity (a.u.).
With “AAACACTGAAATTTTAGCATCACGAAGTTCTCACCGAGACCGGAGTCACCTAGTGCAG” the binding signal was 5200 fluorescence intensity (a.u.).
With “TTAAAACTCAATTAATCACACGTTATTACCACCTCGTTTTCGGAGTCACCTAGTGCAG” the binding signal was 3210 fluorescence intensity (a.u.).
“GCCACGCCCAACCCGTGTCACTGTCACGTGGGCCCCACCCCGGAGTCACCTAGTGCAG” was tested, and the binding signal was 7720 fluorescence intensity (a.u.).
In the case of “CTGCCCAACAAAGTCCAGAAACTTCACGACATTCAATTGCCGGAGTCACCTAGTGCAG”, the binding signal is reported as 22600 fluorescence intensity (a.u.).
With “TTTGTCTATAAATTTAGTCAAACTTGAAACAATTTGATTTCGGAGTCACCTAGTGCAG” the binding signal was 14600 fluorescence intensity (a.u.).
For “GATATCACAACCTGACCCACATTAGTCACACGCACTCACACGGAGTCACCTAGTGCAG”, the binding signal was 3790 fluorescence intensity (a.u.).
With “GTTAATGGTGACTTTATTTTCGTCTGTTACAAAACGGAAGCGGAGTCACCTAGTGCAG” the binding signal was 3250 fluorescence intensity (a.u.).
“TATGACATGTGGGCCAACTGCCAAGCAGCCTTACTTGACGCGGAGTCACCTAGTGCAG” was tested, and the binding signal was 3360 fluorescence intensity (a.u.).
For “CCCGTCGTTGTCCACCCCGTCCCATTCCACGACCGTCGTCCGGAGTCACCTAGTGCAG”, the binding signal was 3390 fluorescence intensity (a.u.).
For “GAGAGTCGCCTTGTCAACATATGGCAGATGCAGCTGGTGCCGGAGTCACCTAGTGCAG”, the binding signal was 61100 fluorescence intensity (a.u.).
